Compound activity as filed in PubChem BioAssay.
Hits are enriched below; roughly 7.9% of the tested compounds scored in any of these assays.
HCMV inh = inhibitors of human cytomegalovirus. HFF cells, HCMV-luciferase reporter, 72 h; active compounds read low. activity change, negative = inhibition, % at 57.5 µM. 4.5% of 410,000 active; in the data active = activity change below about -60%; inconclusive = no clear call, values can overlap the other calls; inactive = above about -39%
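Cell-based, HFFs, 1000 cells/well, 16 h 37C; cpds in DMSO + HCMV-luc, MOI 1 PFU/cell; 72 h 37C; OneGlo luminescence after 5 min RT; norm. to buffer vs Salinomycin 10uM.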
FMDV inh = antivirals against foot and mouth disease virus. 1.2% of 410,000 active. Potency, µM (doses to about 57.9 µM), without a hit: top-dose activity change, negative = inhibition, hits mostly inhibitors. AID 1159524. FMDV antiviral cell-based qHTS; calls by dose curve; tested in HEK293T cells; also: read-out not given here; potency is read from the fitted curve at half-maximal effect; nearly all actives have a fitted effect of over 45% in size
Lassa entry inh = Lassa virus entry inhibition; Lassa virus pseudotype entry inhibition, cell reporter; Potency, µM (top dose mostly 37.9 µM), for the others: at the top dose activity change, negative = inhibition, hits mostly inhibitors; 1.2% of 300,000 active; calls by dose curve; tested in HEK293 cells; also: potency is read from the fitted curve at half-maximal effect; nearly all actives have a fitted effect of over 50% in size
HCV inhibitor = HCV inhibition; Potency, µM (series often up to 41.8 µM), without a hit: top-dose activity change, negative = inhibition, actives largely listed as inhibitors; Huh7.5.1 HCVcc-Cre infection, luciferase reporter, 44 h; 3.4% of 340,000 active; active = well fitted inhibition curve with a large enough effect; inconclusive = small, poorly fitted or top-dose-only effect, or another doubt; inactive = no such curve, though single readings can be large or run the other way; also: potency is read from the fitted curve at half-maximal effect
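Infectious HCVcc-Cre (~0.5 moi) was added to cells just after compound, with cells seeded 4 h earlier at 1,000 per well. Luciferase activity after 44 h culture reported infection; substrate was incubated 15 min at room temperature before reading.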
MARV entry inh = Marburg virus entry inhibition; 1.8% of 300,000 active; Potency, µM (series often up to 37.8 µM), without a hit: at the top dose activity change, negative = inhibition, actives largely listed as inhibitors; Marburg virus pseudotyped entry inhibition, cell reporter; calls by dose curve; tested in HEK293 cells; also: potency is read from the fitted curve at half-maximal effect
* hit, by the source's call; ? = inconclusive; nt = no result shown; [ ] = another dose, or the depositor's remark. % is scaled to controls: 0 for no effect and ±100 for the full control effect.

SMILES	HCMV inh	FMDV inh	Lassa entry inh	HCV inhibitor	MARV entry inh
O=C(CN1CCCC1)Nc1cc(C(F)(F)F)ccc1Cl	1	-7%	-13%	5%	?
Cc1cc(C)cc(OCCSc2nc3ccc(NC(=O)c4ccc5c(c4)OCO5)cc3s2)c1	0	7%	12%[46.1 µM]	nt	-8%[46.1 µM]
O=C(COC(=O)c1ccccc1C(=O)c1ccc(Cl)cc1)NCc1ccccc1	-32	-17%	nt	-12%	nt
Cc1c(C)n(CCc2ccccc2)c2ncnc(NCCO)c12	100	45%	nt	-25%	nt
CCn1cc([N+](=O)[O-])c(C(=O)N2N=C(c3cccc4ccccc34)CC2c2ccccc2O)n1 (stereo not drawn)	33	?	?	11µM*	?
CCOC(=O)c1ccc(NC(=O)CN2CCc3ccccc3C2)cc1	63	17%	0%	-9%	-16%
CCc1cccc(NC(=O)C2CCN(S(=O)(=O)c3ccc4c(c3)CC(C)N4C(C)=O)CC2)c1 (stereo not drawn)	-85*	14µM*	nt	?	nt
CCOC(=O)c1ccc(NC(=O)CC2C(=O)N(c3cccc(OC)c3)C(=O)N2Cc2ccc(OC)cc2)cc1 (stereo not drawn)	17	-15%	-24%[46.1 µM]	nt	?
COc1cc2c(cc1OC)C1=NC(=O)CN1C(SCc1ccccc1C)=N2	?	-23%	-15%	?	?
O=C(NC1CCCCCC1)C(=S)N1CCOCC1	10	-21%	3%	12%	11%[46.1 µM]
CCOC(=O)c1c(C)oc2ncnc(Nc3ccc(OC)c(OC)c3)c12	9	-15%	14%[46.1 µM]	nt	nt
CCOC(=O)C1CCCN(C(=O)c2c(C)nn(-c3ccc(F)cc3)c2-n2cccc2)C1 (stereo not drawn)	10	-23%	-2%[46.1 µM]	nt	nt
CC(C)c1ccc(N2C(=O)CS(=O)(=O)C23C(=O)N(Cc2cccc(F)c2)c2ccccc23)cc1 (stereo not drawn)	-26	-20%	-27%[46.1 µM]	nt	nt
CCc1ccc(OCC(=O)Nc2cc(-c3ccc(C)cc3)no2)cc1	56	-2%	5%[46.1 µM]	nt	25%[46.1 µM]
COc1cccc(CSc2nc3n(n2)C(CC(C)C)C(C(=O)Nc2ccccc2OC)=C(C)N3)c1 (stereo not drawn)	-70*	-26%	0%[46.1 µM]	nt	nt
C#C[C@]1(O)CC[C@H]2[C@@H]3CCC4=Cc5oncc5C[C@]4(C)[C@H]3CC[C@@]21C	9	40µM*	nt	7%	nt
c1cncc(OC2CCN(Cc3ccc4c(c3)CN(Cc3nc5ccccc5s3)CCO4)CC2)c1	nt	14%	nt	nt	nt
CC(C)Cc1nc(SCc2cccnc2)c2c(=O)n(C)c(=O)n(C)c2n1	?	?	?	10µM*	?
S=C(NC1CCCC1)N1CCN(C/C=C/c2ccccc2)CC1	-64*	?	-21%[46.1 µM]	10µM*	?
CCOc1ccc(CC(=O)NC2CC(=O)N(c3ccc4c(c3)OCCO4)C2)cc1 (stereo not drawn)	-39	-3%	-3%[46.1 µM]	nt	nt
COC(=O)c1c(Cc2ccccc2Cl)c[nH]c1C	-67*	-18%	0%	-13%	?
COC(=O)C1=C(c2cccc(OCc3ccccc3)c2)C[C@@H]2CC[C@H]1N2C(=O)NCc1cccc(OC)c1	-26	-16%	nt	?	nt
COc1cc(C(=O)Oc2ccc(/C=N/NC(=O)c3ccncc3)cc2)cc(OC)c1OC	22	-11%	nt	-12%	nt
COc1ccccc1N1C(=O)CC1(C#N)c1ccc(OCc2ccccc2)cc1 (stereo not drawn)	57	-26%	?	-4%	?
Cc1cc(C)cc(Nc2ncnc3c2nc2n3CCCC2)c1	?	8%	-8%[46.1 µM]	nt	nt
SMILES	HCMV inh	FMDV inh	Lassa entry inh	HCV inhibitor	MARV entry inh
CSc1nsc(SC)c1C(=O)Nc1ccc(C(C)(C)C)cc1	53	13%	9%[46.1 µM]	6%	11µM*
CC(C)C(C)(C#N)NC(=O)CSc1nc2scc(-c3ccco3)c2c(=O)n1-c1ccccc1 (stereo not drawn)	-17	-7%	-20%	?	-12%
CCCNC(=O)CSc1nc(-c2cccs2)cc(C(F)(F)F)n1	-19	-9%	4%	4µM*	11%
COc1ccc2oc(C(=O)OCC(=O)NCCc3ccccc3)c(C)c2c1	-33	8%	-9%	-4%	7%
c1ccc(CCc2nc(-c3cccnc3)no2)cc1	10	42%	4%	11µM*	3%[46.1 µM]
COc1ccccc1-c1ccnc(-n2ncc(C(=O)NCc3cccnc3)c2C)n1	nt	9%	nt	nt	nt
COc1c(O)ccc(/C=C(\C#N)c2nc3ccccc3[nH]2)c1[N+](=O)[O-]	-23	-7%	18%	-2%	-5%
COc1ccc(CN2CCC3(CC2)c2ccccc2[C@@H](NC(=O)c2ccccc2)[C@@H]3O)cc1O	nt	4%	nt	nt	nt
CC(=O)Nc1ccc(C(=O)Nc2nc(-c3ccccn3)cs2)cc1	-9	-15%	nt	-11%	nt
COc1ccc(NC(=O)Cn2c(=O)n(-c3cccc(C)c3)c(=O)c3c2c2cc(C)ccc2n3C)cc1Cl	8	-14%	?	nt	-10%[46.1 µM]
COc1ccc(OC)c(CNc2nc3ccccc3n2CCN2CCCCC2)c1	-30	-10%	-11%	11µM*	?
CC(C)c1nn2c(=O)cc(COC(=O)c3ccc(NC(=O)COc4ccccc4)cc3)nc2s1	-27	8%	26%[46.1 µM]	nt	nt
COc1cccc(NC(=O)N[C@H]2CC[C@@]34CCCN3C(=O)CCC[C@H]4[C@H]2C)c1	45	nt	nt	nt	nt
CN(C)C(=O)c1ccc(Nc2nccc3c2cc(-c2ccsc2)n3C)cc1	-15	nt	nt	nt	nt
C/C(=N\NC(=O)COc1ccccc1-c1ccccc1)c1cccnc1	71	-21%	?	?	?
CCOC(=O)C1=C(c2ccccc2)NC(SCC(=O)Nc2ccccc2C)=C(C#N)[C@@H]1c1ccco1	nt	nt	nt	nt	23µM*
O=C(COc1cccc(C(F)(F)F)c1)Nc1cccnc1	-85*	-10%	nt	1%	nt
COc1ccc(S(=O)(=O)N2CCOCC2)cc1NC(=O)c1ccccc1-c1ccc(C(F)(F)F)cc1	?	16%	6.3µM*	-13%	?
CCCCn1c(O)c(C(CC)=Nc2ccc(OC)cc2OC)c(=O)[nH]c1=O	-1	18µM*	?	?	?
Cc1cccc(C(=O)Nc2ccc(N3CCC(N4CCCCC4)CC3)c(C(=O)O)c2)c1	2	35%	2%[46.1 µM]	nt	nt
COc1ccccc1/C=N\NC(=O)c1c(C)nc2ccc(Cl)cn12	11	0%	nt	9%	nt
Cn1c(=O)c2c(SCC(=O)NCc3ccc(F)cc3)nc(-c3ccccc3Cl)nc2n(C)c1=O	-1	-21%	6%[46.1 µM]	nt	nt
CCCCCC(=O)N1C[C@@H](O)[C@H](n2cc(-c3ccc(F)cc3)nn2)C[C@H]1c1ccc(C)cc1	nt	nt	9%[46.1 µM]	nt	nt
O=C(NCCO)c1cccc2c1C(=O)c1ccccc1-2	-30	-12%	4%	17%	7%
O=C(COCc1cc(-c2ccc3c(c2)OCO3)on1)Nc1cc(C(F)(F)F)ccc1Cl	8	-21%	11%[46.1 µM]	nt	nt
O=C(CC1CCCCC1)c1c(O)c2ccccc2oc1=O	-68*	8%	0%	0%	6%
Cc1nn(C(=O)c2cccc(F)c2)c(C)c1S(=O)(=O)N1CCOCC1	-81*	0%	-1%[46.1 µM]	nt	nt
COc1cc(C(=O)Oc2ccccc2/C=N/NC(=O)c2ccc(C)cc2)cc(OC)c1OC	-99*	21%	8.9µM*	7.9µM*	?
COc1cc(C(C[N+](=O)[O-])c2c(N)n(C)c(=O)n(C)c2=O)ccc1O (stereo not drawn)	-71*	18µM*	?	?	?
